Among all 5,500 compounds or so, about 2,000 (36%) were called active. Roughly 18% stayed inconclusive and do not appear here. Cut-off read from the data, not from the text of the source: active = normalized growth mostly below about 0.91 (no sharp cut-off); inconclusive = no clear call, values can overlap the other calls; inactive = mostly above about 0.92. The list shows a part of the results.
Assay: chemical genetic growth profiling, strain panel (AID 1159580);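 note: tested at 20 µM; growth read once vehicle control cultures reached saturation at 30 °C; 1 = growth at the plate median or of vehicle wells; lower values mean less growth of the strain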
Details: growth OD
[1] = S. cerevisiae deletion strains, locus YAL013W, strain DEP1, stronger effect = lower value
[2] = S. cerevisiae deletion strains, locus YBR229C, strain ROT2, stronger effect = lower value
[3] = S. cerevisiae deletion strains, locus YDL101C, strain DUN1, stronger effect = lower value
[4] = S. cerevisiae deletion strains, locus YDL134C, strain PPH21, stronger effect = lower value
[5] = S. cerevisiae deletion strains, locus YDR150W, strain NUM1, stronger effect = lower value
[6] = S. cerevisiae deletion strains, locus YEL061C, strain CIN8, stronger effect = lower value
[7] = S. cerevisiae deletion strains, locus YGR078C, strain PAC10, stronger effect = lower value
[8] = S. cerevisiae deletion strains, locus YGR229C, strain SMI1, stronger effect = lower value
[9] = S. cerevisiae deletion strains, locus YHR030C, strain SLT2, stronger effect = lower value
[10] = S. cerevisiae deletion strains, locus YHR087W, strain rtc3, stronger effect = lower value
[11] = S. cerevisiae deletion strains, locus YJR043C, strain POL32, stronger effect = lower value
[12] = S. cerevisiae deletion strains, locus YJR075W, strain HOC1, stronger effect = lower value
[13] = S. cerevisiae deletion strains, locus YKL190W, strain CNB1, stronger effect = lower value
[14] = S. cerevisiae deletion strains, locus YLR039C, strain RIC1, stronger effect = lower value
[15] = S. cerevisiae deletion strains, locus YLR058C, strain SHM2 (second series), stronger effect = lower value
[16] = S. cerevisiae deletion strains, locus YLR085C, strain ARP6, stronger effect = lower value
[17] = S. cerevisiae deletion strains, locus YLR262C, strain YPT6, stronger effect = lower value
[18] = S. cerevisiae deletion strains, locus YML094W, strain GIM5, stronger effect = lower value
[19] = S. cerevisiae deletion strains, locus YMR219W, strain ESC1, stronger effect = lower value
[20] = S. cerevisiae deletion strains, locus YMR263W, strain SAP30, stronger effect = lower value
[21] = S. cerevisiae deletion strains, locus YNL153C, strain GIM3, stronger effect = lower value
[22] = S. cerevisiae deletion strains, locus YNL298W, strain CLA4 (second series), stronger effect = lower value
[23] = S. cerevisiae deletion strains, locus YNL322C, strain KRE1, stronger effect = lower value
[24] = S. cerevisiae deletion strains, locus YNR030W, strain Alg12, stronger effect = lower value
[25] = S. cerevisiae deletion strains, locus YOL006C, strain TOP1, stronger effect = lower value
[26] = S. cerevisiae deletion strains, locus YPL055C, strain LGE1, stronger effect = lower value
[27] = S. cerevisiae deletion strains, locus YPL241C, strain CIN2, stronger effect = lower value
[28] = S. cerevisiae deletion strains, locus YPR135W, strain CTF4, stronger effect = lower value
[29] = S. cerevisiae strains, strain wild type, stronger effect = lower value
[30] = S. cerevisiae deletion strains, locus YJL187C, strain SWE1, stronger effect = lower value

Measured: normalized growth

O=[N+]([O-])c1ccccc1SCc1n[nH]c(=S)n1-c1cccc(C(F)(F)F)c1
inactive: [1] 0.973 | [2] 0.991 | S. cerevisiae deletion strains, locus YCL061C, strain MRC1, stronger effect = lower value 0.989 | [3] 1 | [4] 1.01 | [5] 1.01 | [6] 0.969 | [7] 0.967 | [8] 0.994 | [9] 1.04 | [10] 1.01 | [11] 0.999 | [12] 1.02 | [13] 0.974 | [14] 0.988 | [15] 0.996 | [16] 0.87 | [17] 1.01 | [18] 0.967 | [19] 0.992 | [20] 1 | [21] 1.03 | [22] 0.932 | [23] 0.97 | [24] 0.94 | [25] 0.886 | [26] 0.99 | [27] 0.985 | [28] 1.13 | [29] 0.975

S=c1[nH]nc(SCCSc2n[nH]c(=S)s2)s1
inactive: [1] 0.969 | [2] 1.04 | [3] 0.947 | [4] 0.993 | [5] 1.03 | [6] 1.02 | [7] 0.952 | [8] 0.987 | [9] 1.1 | [10] 1.02 | [11] 1.02 | [12] 1.06 | [14] 1 | [15] 0.989 | [16] 0.945 | [17] 1.16 | [18] 0.988 | [19] 0.969 | [20] 0.994 | S. cerevisiae deletion strains, locus YMR307W, strain GAS1, stronger effect = lower value 1 | [21] 1 | [22] 0.963 | [23] 0.987 | [24] 0.989 | [26] 0.965 | [27] 0.984 | [28] 1.02 | [29] 0.988
active: [30] 0.93

FC(F)(F)c1cccc(CSc2n[nH]c(=S)s2)c1
inactive: [5] 0.903 | [9] 0.728 | [17] 0.838 | [18] 0.914
active: [1] 0.774 | [2] 0.479 | [3] 0.522 | [4] 0.883 | [6] 0.861 | [7] 0.427 | [10] 0.592 | [30] 0.51 | [11] 0.791 | [12] 0.31 | [13] 0.887 | [14] 0.706 | [15] 0.797 | [16] 0.593 | [19] 0.606 | [20] 0.763 | [21] 0.533 | [22] 0.787 | [23] 0.873 | [24] 0.824 | [25] 0.409 | [27] 0.833 | [28] 0.638

O=[N+]([O-])c1cnc(Sc2nnc(SCc3cccc(C(F)(F)F)c3)s2)s1
active: S. cerevisiae deletion strains, locus YAR019C, strain CDC15, stronger effect = lower value 0.098 | S. cerevisiae deletion strains, locus YBL105C, strain PKC1, stronger effect = lower value 0.0818 | S. cerevisiae deletion strains, locus YBR135W, strain CKS1, stronger effect = lower value 0.0984 | S. cerevisiae deletion strains, locus YBR136W, strain MEC1, stronger effect = lower value 0.0945 | S. cerevisiae deletion strains, locus YBR160W, strain CDC28, stronger effect = lower value 0.0963 | S. cerevisiae deletion strains, locus YDL017W, strain CDC7, stronger effect = lower value 0.0822 | S. cerevisiae deletion strains, locus YDL028C, strain MPS1, stronger effect = lower value 0.111 | [3] 0.107 | S. cerevisiae deletion strains, locus YDL108W, strain KIN28, stronger effect = lower value 0.0971 | S. cerevisiae deletion strains, locus YDL132W, strain cdc53, stronger effect = lower value 0.0889 | S. cerevisiae deletion strains, locus YDL214C, strain PRR2, stronger effect = lower value 0.106 | S. cerevisiae deletion strains, locus YDR052C, strain DBF4, stronger effect = lower value 0.0805 | S. cerevisiae deletion strains, locus YDR054C, strain cdc34, stronger effect = lower value 0.0921 | S. cerevisiae deletion strains, locus YDR226W, strain ADK1, stronger effect = lower value 0.0971 | S. cerevisiae deletion strains, locus YDR477W, strain SNF1, stronger effect = lower value 0.101 | S. cerevisiae deletion strains, locus YER123W, strain YCK3, stronger effect = lower value 0.111 | S. cerevisiae deletion strains, locus YER133W, strain GLC7, stronger effect = lower value 0.107 | S. cerevisiae deletion strains, locus YFL009W, strain cdc4, stronger effect = lower value 0.102 | S. cerevisiae deletion strains, locus YFL029C, strain CAK1, stronger effect = lower value 0.098 | S. cerevisiae deletion strains, locus YFR003C, strain YPI1, stronger effect = lower value 0.0893 | S. cerevisiae deletion strains, locus YFR019W, strain FAB1, stronger effect = lower value 0.106 | S. cerevisiae deletion strains, locus YFR028C, strain CDC14, stronger effect = lower value 0.0995 | S. cerevisiae deletion strains, locus YGR040W, strain KSS1, stronger effect = lower value 0.0976 | S. cerevisiae deletion strains, locus YGR052W, strain FMP48, stronger effect = lower value 0.101 | S. cerevisiae deletion strains, locus YGR092W, strain DBF2, stronger effect = lower value 0.0989 | [9] 0.131 | S. cerevisiae deletion strains, locus YHR079C, strain IRE1, stronger effect = lower value 0.0953 | S. cerevisiae deletion strains, locus YHR082C, strain KSP1, stronger effect = lower value 0.13 | S. cerevisiae deletion strains, locus YHR205W, strain SCH9, stronger effect = lower value -0.0106 | S. cerevisiae deletion strains, locus YIL147C, strain SLN1, stronger effect = lower value 0.102 | S. cerevisiae deletion strains, locus YJL095W, strain BCK1, stronger effect = lower value 0.118 | S. cerevisiae deletion strains, locus YJL128C, strain PBS2, stronger effect = lower value 0.0978 | S. cerevisiae deletion strains, locus YJL157C, strain FAR1, stronger effect = lower value 0.0837 | S. cerevisiae deletion strains, locus YJR016C, strain ILV3, stronger effect = lower value 0.0869 | S. cerevisiae deletion strains, locus YJR066W, strain TOR1 (second series), stronger effect = lower value 0.0917 | S. cerevisiae deletion strains, locus YJR066W, strain TOR1, stronger effect = lower value 0.122 | S. cerevisiae deletion strains, locus YKL048C, strain ELM1, stronger effect = lower value 0.111 | S. cerevisiae deletion strains, locus YKL067W, strain YNK1, stronger effect = lower value 0.105 | S. cerevisiae deletion strains, locus YKL101W, strain HSL1, stronger effect = lower value 0.1 | S. cerevisiae deletion strains, locus YKL193C, strain SDS22, stronger effect = lower value 0.0958 | S. cerevisiae deletion strains, locus YKL203C, strain TOR2, stronger effect = lower value 0.111 | S. cerevisiae deletion strains, locus YLR113W, strain HOG1, stronger effect = lower value 0.127 | S. cerevisiae deletion strains, locus YLR133W, strain CKI1, stronger effect = lower value 0.0966 | S. cerevisiae deletion strains, locus YLR403W, strain SFP1, stronger effect = lower value -0.00531 | S. cerevisiae deletion strains, locus YML070W, strain DAK1, stronger effect = lower value 0.103 | S. cerevisiae deletion strains, locus YMR001C, strain CDC5, stronger effect = lower value 0.0974 | S. cerevisiae deletion strains, locus YMR205C, strain PFK2 (second series), stronger effect = lower value 0.101 | S. cerevisiae deletion strains, locus YMR277W, strain FCP1, stronger effect = lower value 0.0974 | S. cerevisiae deletion strains, locus YNL006W, strain LST8, stronger effect = lower value 0.0863 | S. cerevisiae deletion strains, locus YNL020C, strain ARK1, stronger effect = lower value 0.109 | S. cerevisiae deletion strains, locus YNL161W, strain CBK1, stronger effect = lower value 0.0953 | S. cerevisiae deletion strains, locus YNL183C, strain NPR1, stronger effect = lower value 0.093 | S. cerevisiae deletion strains, locus YNL207W, strain RIO2, stronger effect = lower value 0.0918 | S. cerevisiae deletion strains, locus YNL222W, strain SSU72, stronger effect = lower value 0.1 | S. cerevisiae deletion strains, locus YNL307C, strain MCK1 (second series), stronger effect = lower value 0.108 | S. cerevisiae deletion strains, locus YOL078W, strain AVO1, stronger effect = lower value 0.0995 | S. cerevisiae deletion strains, locus YOL136C, strain PFK27, stronger effect = lower value 0.0976 | S. cerevisiae deletion strains, locus YOR061W, strain CKA2, stronger effect = lower value 0.0984 | S. cerevisiae deletion strains, locus YOR119C, strain RIO1, stronger effect = lower value 0.105 | S. cerevisiae deletion strains, locus YOR231W, strain MKK1, stronger effect = lower value 0.0992 | S. cerevisiae deletion strains, locus YOR329C, strain SCD5, stronger effect = lower value 0.0854 | S. cerevisiae deletion strains, locus YPL031C, strain PHO85, stronger effect = lower value 0.103 | S. cerevisiae deletion strains, locus YPL153C, strain RAD53, stronger effect = lower value 0.0944 | S. cerevisiae deletion strains, locus YPL204W, strain HRR25, stronger effect = lower value 0.107 | S. cerevisiae deletion strains, locus YPL209C, strain IPL1, stronger effect = lower value 0.0842 | S. cerevisiae deletion strains, locus YPL256C, strain CLN2, stronger effect = lower value 0.133 | S. cerevisiae deletion strains, locus YPR025C, strain CCL1, stronger effect = lower value 0.0989 | S. cerevisiae deletion strains, locus YPR106W, strain ISR1, stronger effect = lower value 0.0861 | S. cerevisiae deletion strains, locus YPR111W, strain DBF20, stronger effect = lower value 0.0999 | S. cerevisiae deletion strains, strain NNK1, stronger effect = lower value 0.0942 | S. cerevisiae deletion strains, strain TSCII, stronger effect = lower value 0.102

Reference: PubChem BioAssay AID1159580 (chemical genetic matrix, 2015)
